From PubChem BioAssay (NCATS)
Records with an inconclusive call do not appear. The source made the active and inactive calls. Calls come from the whole dose curve; as a rule, active = well fitted inhibition curve with a large enough effect; inconclusive = small, poorly fitted or top-dose-only effect; inactive = no such curve, though single readings can be large or run the other way.
Potency is the fitted concentration of half-maximal effect.

Assay: qHTS Screen of the MIPE 4.0 Collection Against Ewings Sarcoma (EW8) (AID 1259255); note: nearly all actives have a fitted effect of over 35% in size
Settings: EW8 Ewing sarcoma viability, CellTiter-Glo, 48 h; series mostly up to 45.8 µM
Excerpt: There is a large unmet medical need for treatments for Ewing sarcoma, a pediatric sarcoma. We sought to identify compounds that inhibited Ewing sarcoma cells in vitro with the goal to then test promising drugs in two drug combinations in vitro to look for synergistic drug combinations. Promising combinations would then proceed to additional validation, including in vivo testing.
Using the NCATS developed oncology compound library called the Mechanism of Interrogation Plate (MIPE), four Ewing sarcoma cell lines were evaluated (TC32, TC71, RDES, EW8). Compounds, in a 12-point titration series, were incubated with cells for 48 hours and the read out was cell viability (CellTiter-Glo from Promega). These initial experiments were used to select appropriate concentrations of each single agent for subsequent two-drug matrix combinations such that the concentrations in the matrices would span both activity and non-activity.
Cells, in the log phase of growth, were seeded in 5 uL of RPMI plus 5% FBS, […] L-glutamine, 100 U/ml penicillin and 100 ug/ml streptomycin into 1536-well solid-bottom white tissue culture treated Greiner Bio One Plates (789173-F) using a MultiDrop Combi (Thermofisher Scientific) dispenser and a small sterile cassette. One column was media alone to be used as a :"no cells" control. The plates were then covered with sterilized stainless steel gasketed lids from Kalypsys. After allowing cells to attach for 4 hours, 23 nL of test compound or control (negative control DMSO and positive control 9.2 uM Bortezomib-final) were added from a 1536-well polypropylene compound source plate to each well using a 1536 head pin tool from Kalypsys. Cells were then incubated for 48 hours at 37C, 95% relative humidity and 5% CO2. After 48 hours, plates were removed from the incubator and 3 uL of CellTiter-Glo (Promega) was added using an Aurora Flying Reagent Dispenser Bioraptor. Plates were incubated at room temperature for 10 minutes prior to reading the luminescence on the Viewlux (PerkinElmer). The relative luciferase units are used to calculate the percent activity using the activity of DMSO in the cells and no cells columns for normalization of no inhibition and full inhibition respectively.
In the case of `N[C@@H](Cc1ccc(N(CCCl)CCCl)cc1)C(=O)O`, the Potency is reported as 3.32 µM (active). With `COc1ccc(C(CN(C)C)C2(O)CCCCC2)cc1` (centres undefined) the Potency was 26.4 µM (active). In the case of `CCCC(C)(COC(N)=O)COC(=O)NC(C)C` (centres undefined), the Potency is reported as “inactive”. In the case of `CN(C)[C@@H]1C(=O)C(C(N)=O)=C(O)[C@@]2(O)C(=O)C3=C(O)c4c(O)cccc4[C@@](C)(O)[C@H]3C[C@@H]12`, the Potency is reported as 11.8 µM (active). For `CC(O)(CS(=O)(=O)c1ccc(F)cc1)C(=O)Nc1ccc(C#N)c(C(F)(F)F)c1` (centres undefined), the Potency was 3.72 µM (active). In the case of `C[C@@H]1[C@@H](C(=O)C[C@H]2O[C@@H]3O[C@]4(C)CC[C@@H]5[C@H](C)CC[C@@H]([C@H]2C)[C@@]35OO4)O[C@@H]2O[C@]3(C)CC[C@H]4[C@H](C)CC[C@@H]1[C@@]24OO3`, the Potency is reported as 0.743 µM (active). For `C[C@@H]1[C@@H](CC(C[C@H]2O[C@@H]3O[C@]4(C)CC[C@@H]5[C@H](C)CC[C@@H]([C@H]2C)[C@@]35OO4)C[S+](=O)([O-])c2ccc(COC(=O)N(C)C)cc2)O[C@@H]2O[C@]3(C)CC[C@H]4[C@H](C)CC[C@@H]1[C@@]24OO3` (some centres undefined), the Potency was 0.264 µM (active). In the case of `CN(C)CCN(C)CCc1ccc(Cl)c(Cl)c1`, the Potency is reported as “inactive”. With `COC[C@@H](NC(C)=O)C(=O)NCc1ccccc1` the Potency was “inactive”. In the case of `O=P1(NCCCl)OCCCN1CCCl` (centres undefined), the Potency is reported as 20.9 µM (active). For `Cn1cc(C2=C(c3cn(C4CCN(Cc5ccccn5)CC4)c4ccccc34)C(=O)NC2=O)c2ccccc21`, the Potency was 10.5 µM (active). For `C[C@@H]1O[C@@H](O[C@H]2C[C@@H](O)[C@]3(CO)[C@H]4[C@H](O)C[C@]5(C)[C@@H](C6=CC(=O)OC6)CC[C@]5(O)[C@@H]4CC[C@]3(O)C2)[C@H](O)[C@H](O)[C@H]1O`, the Potency was 0.0372 µM (active). For `C=C(C)[C@H]1Cc2c(ccc3c2O[C@@H]2COc4cc(OC)c(OC)cc4[C@@H]2C3=O)O1`, the Potency was 2.96 µM (active). In the case of `O=C(O)C(=O)c1cn(Cc2ccccc2)c2ccc(-c3ccc(OC(F)(F)F)cc3)cc12`, the Potency is reported as “inactive”. For `CC(C)CC(N(C)C)C1(c2ccc(Cl)cc2)CCC1` (centres undefined), the Potency was 18.7 µM (active). In the case of `C#CCN(C)[C@H](C)Cc1ccccc1`, the Potency is reported as “inactive”. For `O=C1CC[C@@]2(O)[C@H]3Cc4ccc(O)c5c4[C@@]2(CCN3CC2CC2)[C@H]1O5`, the Potency was “inactive”. With `Cc1sc2c(c1C)C(c1ccc(Cl)cc1)=N[C@@H](CC(=O)OC(C)(C)C)c1nnc(C)n1-2` the Potency was 16.6 µM (active). With `Cc1cccc(C)c1NC(=O)CN1CCCC1=O` the Potency was “inactive”. In the case of `CNCC(O)c1ccc(O)cc1` (centres undefined), the Potency is reported as “inactive”. In the case of `Fc1ccc(C(OCCN2CCN(CCCc3ccccc3)CC2)c2ccc(F)cc2)cc1`, the Potency is reported as 20.9 µM (active). In the case of `CN(C)CCc1ccc(O)cc1`, the Potency is reported as “inactive”. For `COc1ccc(C(=O)c2c(C)n(CCN3CCOCC3)c3ccccc23)cc1`, the Potency was “inactive”. With `CN1CCN(C(=O)O[C@H]2c3nccnc3C(=O)N2c2ccc(Cl)cn2)CC1` the Potency was “inactive”.
